PubChem BioAssay (NCATS)
Records with an inconclusive call do not appear. Calls of active or inactive are those of the source. Unless noted, calls follow the shape of the dose curve; as a rule, active = well fitted curve in either direction with a large enough effect (not every such curve was filed as active); inconclusive = small, poorly fitted or top-dose-only effect, or another doubt; inactive = flat fitted curve, though single readings scatter.

Experiments:
[1] = target: Lysosomal acid glucosylceramidase (Homo sapiens) (UniProt P04062); assay: Glucocerebrosidase-p2 (AID 348; in the data active = potency below about 10 µM; also: potency is read from the fitted curve at half-maximal effect); settings: purified GBA, blue fluorogenic substrate, 40 min
Outline: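 Compounds titrated from 0.6 nM upwards against 0.2 nM enzyme in pH 5.9 citric acid/KH2PO4, taurocholate, tween-20; blue fluorogenic substrate 80 uM, 40 min room temperature, stopped and read Ex 365/Em 440 for AC50.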

[2] = AP1 Signaling Pathway (AID 357); settings: ME-180 AP-1-bla reporter, EGF-induced, beta-lactamase ratio, 5 h; at 7.69 µM (top of the series) unless noted;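 also: ME-180 reporter cells stimulated with EGF at its EC50 level; % is scaled to controls: 0 for no effect and ±100 for the full control effect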
Outline: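 Titration-series screen for positive or negative modulators of EC50 EGF-induced signaling in ME-180 cells carrying an AP-1-driven beta-lactamase reporter. After 5 hours at 37 degrees Celsius, CCF4 460nm/530nm emission ratio gave %Activity; AC50 values derived.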

[3] = NFAT Signaling Pathway (AID 444); settings: Jurkat NFAT-bla M1, carbachol, beta-lactamase ratio, 5 h; at 7.69 µM (top of the series) unless noted;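 also: carbachol stimulus at about its EC50 of 1 µM final; % is scaled to controls: 0 for no effect and ±100 for the full control effect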
Outline: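 Jurkat cells with NFAT-driven β-lactamase reporter and co-expressed M1 receptor, stimulated with carbachol (final 1 uM, ~EC50), compound titration, 5 h at 37 °C. CCF4 loaded 1 h at RT; 460/530 nm ratio gave %activity and AC50.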

[4] = Stat Signaling Pathway (AID 446); settings: ME-180 (cervical carcinoma) SIE beta-lactamase reporter, IL-6 stimulated, 5 h; at 7.69 µM (top of the series) unless noted;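 also: ME-180 cervical cancer cells given 40 pM IL-6 alongside compound; SIE-controlled beta-lactamase reporter measured as 460/530 nm FRET emission ratio; % is scaled to controls: 0 for no effect and ±100 for the full control effect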
Outline: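 IL-6/STAT signaling read in ME-180 cells via an SIE beta-lactamase reporter. Stimulus was 40 pM IL-6 (its AC50) for 5 hrs, so both activation and inhibition register.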

[5] = target: Glucocorticoid receptor (Homo sapiens) (UniProt P04150); assay: GR-GFP Redistribution (AID 450;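 active = compounds whose dose series gives a full or clear partial fitted curve of increased nuclear translocation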; also: potency is read from the fitted curve at half-maximal effect); settings: U2OS GR-GFP nuclear translocation, laser cytometry, 2 h
[6] = target: Glucocorticoid receptor (Homo sapiens) (UniProt P04150); assay: GR-EFC Redistribution (AID 451; calls by dose curve; also: potency is read from the fitted curve at half-maximal effect); settings: CHO-K1 GR-EFC translocation, beta-gal luminescence, 2 h
Outline: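 CHO-K1 cells expressing nuclear EA and GR-ED fragments of b-gal; compounds titrated up to 46 uM final, 2 h at 37 C. GR nuclear translocation read as complemented b-gal luminescence after 1 h RT detection.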

[7] = target: Mitogen-activated protein kinase 10 (Mus musculus) (UniProt Q61831); assay: JNK3 AlphaScreen Assay (AID 530); settings: JNK3 lysate, c-Jun phosphorylation; series mostly up to 11.4 µM;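 also: kinase came from lysate of stimulated human HepG2 cells; signal reports phosphorylation of biotinylated GST-cJun 1-79 at Ser73 with 10 µM ATP; % is scaled to controls: 0 for no effect and ±100 for the full control effect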
Outline: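 qHTS format: compounds tested as titrations against IL-1beta/TNF-alpha-activated HepG2 lysate JNK3 with biotin-GST-cJun substrate and 10 uM ATP at room temperature. Loss of anti-phospho-cJun AlphaScreen signal indicates inhibition.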

[8] = target: 3',5'-cyclic-AMP phosphodiesterase 4B (Homo sapiens) (UniProt Q07343); assay: qHTS Assay for Inhibitors of PDE-IV (AID 607; active = well fitted activation curve with a large enough effect in the main read-out, with a control signal flat, not every such curve was filed as active; also: % of control where 0% means no effect); settings: HEK293 ACTOne CNG channel cells, membrane potential fluorescence; series mostly up to 22.9 µM
Outline: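 Live HEK293 cells with a modified cyclic nucleotide-gated (CNG) channel report intracellular cAMP via membrane-potential dye fluorescence (ex 535/em 590 nm). Endogenous PDE-IV was targeted. Compounds were tested at up to 22.9 uM final; RO 20-1724 100 uM served as control.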

Sequence of Glucocorticoid receptor (Homo sapiens) (P04150 whole entry, looked up, the tested form may be a part): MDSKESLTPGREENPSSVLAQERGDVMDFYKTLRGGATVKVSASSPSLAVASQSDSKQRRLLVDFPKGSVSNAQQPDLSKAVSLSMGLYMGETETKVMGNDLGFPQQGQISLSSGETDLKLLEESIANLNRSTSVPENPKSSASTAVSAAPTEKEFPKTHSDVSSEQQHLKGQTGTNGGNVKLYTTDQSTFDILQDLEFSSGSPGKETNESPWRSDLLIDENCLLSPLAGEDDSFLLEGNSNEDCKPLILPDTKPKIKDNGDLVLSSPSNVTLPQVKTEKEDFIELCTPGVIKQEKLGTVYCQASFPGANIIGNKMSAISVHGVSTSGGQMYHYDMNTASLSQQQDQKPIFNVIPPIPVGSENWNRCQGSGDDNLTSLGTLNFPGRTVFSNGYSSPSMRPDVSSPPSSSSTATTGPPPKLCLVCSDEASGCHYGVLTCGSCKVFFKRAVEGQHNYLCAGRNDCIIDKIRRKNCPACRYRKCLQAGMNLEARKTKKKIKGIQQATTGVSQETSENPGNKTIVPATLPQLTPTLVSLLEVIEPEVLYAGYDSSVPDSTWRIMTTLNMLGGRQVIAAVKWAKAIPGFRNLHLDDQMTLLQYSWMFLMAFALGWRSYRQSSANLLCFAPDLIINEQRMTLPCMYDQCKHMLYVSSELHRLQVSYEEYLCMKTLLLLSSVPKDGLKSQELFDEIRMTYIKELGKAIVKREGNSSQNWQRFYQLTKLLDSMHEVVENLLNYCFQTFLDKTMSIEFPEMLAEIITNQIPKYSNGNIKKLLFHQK
Sequence of Lysosomal acid glucosylceramidase (Homo sapiens) (P04062 whole entry, looked up): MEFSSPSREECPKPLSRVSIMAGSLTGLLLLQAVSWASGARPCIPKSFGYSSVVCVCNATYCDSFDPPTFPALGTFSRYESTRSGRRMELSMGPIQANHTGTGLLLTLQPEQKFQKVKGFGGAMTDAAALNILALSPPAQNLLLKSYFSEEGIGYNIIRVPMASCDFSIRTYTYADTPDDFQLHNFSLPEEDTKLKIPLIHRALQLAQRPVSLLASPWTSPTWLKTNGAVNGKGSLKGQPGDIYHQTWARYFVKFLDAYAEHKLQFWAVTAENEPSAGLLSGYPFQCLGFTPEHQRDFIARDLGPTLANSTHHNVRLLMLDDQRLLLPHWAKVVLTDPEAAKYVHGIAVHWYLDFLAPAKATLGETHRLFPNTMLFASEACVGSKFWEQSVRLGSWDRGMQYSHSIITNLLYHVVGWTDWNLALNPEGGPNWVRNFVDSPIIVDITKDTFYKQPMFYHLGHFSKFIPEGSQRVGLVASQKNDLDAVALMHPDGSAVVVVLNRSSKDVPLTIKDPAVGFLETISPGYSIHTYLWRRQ
Sequence of 3',5'-cyclic-AMP phosphodiesterase 4B (Homo sapiens) (Q07343 whole entry, looked up): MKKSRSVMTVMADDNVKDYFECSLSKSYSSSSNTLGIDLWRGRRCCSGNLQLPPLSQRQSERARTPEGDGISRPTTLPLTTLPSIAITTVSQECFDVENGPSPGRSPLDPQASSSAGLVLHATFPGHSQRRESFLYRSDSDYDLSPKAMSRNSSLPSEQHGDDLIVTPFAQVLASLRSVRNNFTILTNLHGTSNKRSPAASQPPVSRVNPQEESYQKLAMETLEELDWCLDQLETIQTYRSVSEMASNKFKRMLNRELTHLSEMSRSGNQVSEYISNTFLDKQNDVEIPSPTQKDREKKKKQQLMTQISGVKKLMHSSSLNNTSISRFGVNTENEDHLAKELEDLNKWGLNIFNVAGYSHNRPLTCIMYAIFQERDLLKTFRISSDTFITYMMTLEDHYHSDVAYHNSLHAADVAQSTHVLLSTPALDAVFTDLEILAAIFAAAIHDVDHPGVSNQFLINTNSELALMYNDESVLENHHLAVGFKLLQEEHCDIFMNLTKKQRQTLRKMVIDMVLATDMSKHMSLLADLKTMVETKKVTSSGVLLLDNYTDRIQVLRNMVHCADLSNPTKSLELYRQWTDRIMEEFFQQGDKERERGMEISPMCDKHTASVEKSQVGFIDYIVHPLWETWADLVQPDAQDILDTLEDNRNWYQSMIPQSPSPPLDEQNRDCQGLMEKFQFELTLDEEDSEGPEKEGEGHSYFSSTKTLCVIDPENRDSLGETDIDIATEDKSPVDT

COc1cc(NCC[C@@H]2CCCCN2)c2ncccc2c1
inactive: Potency [1] > 11.4 µM | activity change, negative = inhibition [2] 28.5% | activity change, negative = inhibition [3] -23.9% | activity, negative = inhibition [4] 13.7% | Potency [5] > 46 µM | Potency [6] > 9.22 µM | Potency [7] | Potency [8]

S=C1NCN2CCN(CC2)CNC(=S)C(=S)NCN2CCN(CC2)CNC1=S
inactive: Potency [1] > 11.4 µM | activity change, negative = inhibition [2] 3.32% | activity change, negative = inhibition [3] -3.6% | activity, negative = inhibition [4] 3.07% | Potency [5] > 46 µM | Potency [6] > 9.22 µM | Potency [7] | Potency [8]

N#CCCn1c(=O)c(-c2ccccc2)nc2cnc(Oc3ccccc3)nc21
inactive: Potency [1] > 11.4 µM | activity change, negative = inhibition [2] -22.6% | activity change, negative = inhibition [3] -4.58% | activity, negative = inhibition [4] 2.8% | Potency [5] > 9.22 µM | Potency [6] > 46 µM | Potency [7] | Potency [8]

COc1cc(NCCC(=O)O)c2ncccc2c1
inactive: Potency [1] > 11.4 µM | activity change, negative = inhibition [2] 2.4% | activity change, negative = inhibition [3] 2.69% | activity, negative = inhibition [4] -1.17% | Potency [5] > 46 µM | Potency [6] > 9.22 µM | Potency [7] | Potency [8]

COCCn1c(=O)cnc2cnc(N3CCNCC3)nc21
inactive: Potency [1] > 11.4 µM | activity change, negative = inhibition [2] -9.65% | activity change, negative = inhibition [3] -7.03% | activity, negative = inhibition [4] -2.85% | Potency [5] > 9.22 µM | Potency [6] > 46 µM | Potency [7] | Potency [8]

CC(C)(N)C(=O)N[C@@H]1C(=O)N2[C@@H]1SC(C)(C)[C@H]2C(=O)O
inactive: Potency [1] > 11.4 µM | activity change, negative = inhibition [2] -6.43% | activity change, negative = inhibition [3] -0.727% | activity, negative = inhibition [4] -0.982% | Potency [5] > 46 µM | Potency [6] > 9.22 µM | Potency [7] | Potency [8]

O=S(=O)(O)n1ccnc1 (tested in a mixture with another compound)
inactive: Potency [1] > 11.4 µM | activity change, negative = inhibition [2] -2.09% | activity change, negative = inhibition [3] 6.55% | activity, negative = inhibition [4] 0.01% | Potency [5] > 46 µM | Potency [6] > 9.22 µM | Potency [7] | Potency [8]

Nc1nc2nc3c(nc2c(=O)[nH]1)CN(c1ccc(C(=O)O)cc1)C3=O
inactive: Potency [1] > 11.4 µM | activity change, negative = inhibition [2] -9.73% | activity change, negative = inhibition [3] 13.8% | activity, negative = inhibition [4] -8.98% | Potency [5] > 46 µM | Potency [6] > 9.22 µM | Potency [7] | Potency [8]

Cc1ccc(CN2CCN(Cc3ccc(C)o3)[C@@H](C)C2)o1
inactive: Potency [1] > 11.4 µM | activity change, negative = inhibition [2] -2.23% | activity change, negative = inhibition [3] -7.45% | activity, negative = inhibition [4] 1.61% | Potency [5] > 46 µM | Potency [6] > 9.22 µM | Potency [7] | Potency [8]

O=c1oc2ccccc2c(O)c1/C=N/c1nc(-c2ccc(O)c(O)c2)cs1
inactive: Potency [1] > 11.4 µM | activity change, negative = inhibition [2] -3.14% | activity change, negative = inhibition [3] 27.7% | activity, negative = inhibition [4] -11.7% | Potency [5] > 46 µM | Potency [6] > 9.22 µM | Potency [7] | Potency [8]

NCCOC[C@H](N)C(=O)O
inactive: Potency [1] > 11.4 µM | activity change, negative = inhibition [2] 3.26% | activity change, negative = inhibition [3] 11.6% | activity, negative = inhibition [4] -1.46% | Potency [5] > 46 µM | Potency [6] > 9.22 µM | Potency [7] | Potency [8]

S=c1[nH]nc(SCc2ccccc2Cl)c2[nH]cnc12
inactive: Potency [1] > 11.4 µM | activity change, negative = inhibition [2] -6.3% | activity change, negative = inhibition [3] 0.186% | activity, negative = inhibition [4] -8.85% | Potency [5] > 46 µM | Potency [6] > 9.22 µM | Potency [7] | Potency [8]

Nc1[nH]c(=O)nc2c1ncn2[C@H]1O[C@@H](CO)[C@@H](O)[C@@H]1O
inactive: Potency [1] > 11.4 µM | activity change, negative = inhibition [2] -9.66% | activity change, negative = inhibition [3] 15.7% | activity, negative = inhibition [4] 17.5% | Potency [5] > 46 µM | Potency [6] > 9.22 µM | Potency [7] | Potency [8]

COc1cc(C(=O)O)c([N+](=O)[O-])c(OC)c1OC
inactive: Potency [1] > 11.4 µM | activity change, negative = inhibition [2] 4.41% | activity change, negative = inhibition [3] 3.25% | activity, negative = inhibition [4] 0.596% | Potency [5] > 46 µM | Potency [6] > 9.22 µM | Potency [7] | Potency [8]

CN(CCC(=O)O)S(=O)(=O)c1ccccc1
inactive: Potency [1] > 11.4 µM | activity change, negative = inhibition [2] -0.615% | activity change, negative = inhibition [3] 15.6% | activity, negative = inhibition [4] 11.1% | Potency [5] > 46 µM | Potency [6] > 9.22 µM | Potency [7] | Potency [8]

O=C1C(=O)c2ccccc2C(O)=C1Cc1ccccc1
inactive: Potency [1] > 11.4 µM | activity change, negative = inhibition [2] -5.11% | activity change, negative = inhibition [3] 4.13% | activity, negative = inhibition [4] -11.8% | Potency [5] > 46 µM | Potency [6] > 9.22 µM | Potency [7] | Potency [8]

O=C(O)CCCN1CCCCC1
inactive: Potency [1] > 11.4 µM | activity change, negative = inhibition [2] 9.35% | activity change, negative = inhibition [3] 1.19% | activity, negative = inhibition [4] 9.26% | Potency [5] > 46 µM | Potency [6] > 9.22 µM | Potency [7] | Potency [8]
